Reference: the supplement of paper PMC10646978
± gives the standard deviation.

test system: RAW-Dual (murine macrophage reporter line); test: IRF reporter (Lucia luciferase) activity fold change vs agonist alone; higher = enhanced IRF activity; details: modulator concentration 10 µM; agonist: LPS 0.1 ug/mL
Outline: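 Overnight stimulation with a PRR agonist followed pre-incubation for 1 hour at 37 °C with compound at 10 μM final. This was done in RAW-Dual murine macrophage reporter cells seeded at 50 000 per well in 384-well plates. NF-κB (SEAP, QUANTI-Blue absorbance at 620 nm) and IRF (Lucia luciferase, QUANTI-Luc luminescence) were read from the supernatant. Each reporter's fold change relative to the mean agonist-only control on the same plate was averaged over replicate plates.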

Row | SMILES | IRF reporter
1 | Cl.Fc1ccc(C2CCNCC2COc2ccc3c(c2)OCO3)cc1 (stereo not given) | 1.05 ± 0.18
2 | O=C(O[C@@H]1C[C@@H]2C[C@@H]3C[C@H](C1)N2CC3=O)c1c[nH]c2ccccc12 [Prestw-1510] | 0.958 ± 0.055
3 | Cc1ccc(S(=O)(=O)NC(=O)NN2CC3CCCC3C2)cc1 (stereo not given) | 1.23 ± 0.46
4 | Cl.O[C@@H](c1cc(C(F)(F)F)nc2c(C(F)(F)F)cccc12)[C@H]1CCCCN1 | 1.04 ± 0.096
5 | COc1ccc(N2C(=O)C(=Cc3ccc([N+](=O)[O-])s3)SC2=S)cc1 | 1.25 ± 0.23
6 | N=C(N)Nc1ccc(Cl)cc1 | 0.986 ± 0.058
7 | O=C(O)c1ccc(NCn2nnc3ccccc32)cc1 | 1.37 ± 0.27
8 | Cc1ccc(C=C2Oc3c(ccc(O)c3CN3CCN(CCO)CC3)C2=O)cc1 | 1.39 ± 0.21
9 | Clc1cccc(OCCCOc2cccc3cccnc23)c1 | 1.18 ± 0.083
10 | COc1ccc2c(C)nc(Nc3nc(C)cc(-c4ccccc4)n3)nc2c1 | 1.28 ± 0.12
11 | CC12CC3(C)CC(C)(C1)CC(C(=O)NC(C)(C)CO)(C2)C3 | 1.42 ± 0.096
12 | c1ccc(CN2CCN(c3cc(-c4cccnc4)n[nH]3)CC2)cc1 | 1.37 ± 0.31
13 | CC(O)(CNC(=O)CSc1ccc(F)cc1)c1ccc(-c2ccccc2)cc1 (stereo not given) | 1.11 ± 0.072
14 | CCC(=O)Nc1ccc(S(=O)(=O)NCC2CCN(c3ncc(F)cn3)CC2)c(C)c1 | 1.21 ± 0.11
15 | Cc1cc(C)n(CCC(=O)N2CCc3nc4ccc(F)cn4c(=O)c3C2)n1 | 1.27 ± 0.079
16 | Cc1ccc(C2C=C(c3ccccc3)Nc3ncnn32)cc1 (stereo not given) | 1.13 ± 0.11
17 | Nc1nc(=O)n([C@@H]2CS[C@H](CO)O2)cc1F | 0.98 ± 0.22
18 | COc1cc(C(=O)O)ccc1NC(=O)[C@@H]1N[C@@H](CC(C)(C)C)[C@](C#N)(c2ccc(Cl)cc2F)[C@H]1c1cccc(Cl)c1F | 1.02 ± 0.21
19 | CC(=O)N1CCN=C1SCc1cccc(C(F)(F)F)c1 | 0.912 ± 0.068
20 | Cc1ccc(-n2c(C)cc(C=NNC(=O)CN3CCOCC3)c2C)c(C)c1 | 1.09 ± 0.19

Row | SMILES | IRF reporter
21 | N#Cc1cc(OC2CCSC2)nc2ccccc12 (stereo not given) | 0.959 ± 0.045
22 | CCCCC1=NC2(CCCC2)C(=O)N1Cc1ccc(-c2ccccc2-c2nnn[nH]2)cc1 [Prestw-1736] | 1.22 ± 0.19
23 | O=c1[nH]c(=O)n([C@H]2C[C@H](O)[C@@H](CO)O2)cc1I | 0.992 ± 0.069
24 | COc1cc2c(cc1OC)C1Cc3ccc(OC)c(OC)c3CN1CC2 (stereo not given) | 1.09 ± 0.14
25 | O=C(O)C=Cc1ccc(S(=O)(=O)NCc2cccnc2)cc1 | 1.46 ± 0.098
26 | COc1ccc(CNC2CCCc3ccccc32)c(OC)c1C (stereo not given) | 1.21 ± 0.14
27 | Cc1ccc(-n2nc(C(C)(C)C)cc2NC(=O)NCc2cc(F)ccc2Oc2ccc3c(cnn3CCO)c2)cc1 | 1.19 ± 0.22
28 | C1=C(c2ccccc2)Nc2nnnn2C1c1ccccc1 (stereo not given) | 1.34 ± 0.28
29 | CNc1ccc([N+](=O)[O-])cc1-n1cnc(-c2ccc([N+](=O)[O-])cc2)c1 | 1.41 ± 0.082
30 | CC(C)(C(=O)O)c1ccc(C(O)CCCN2CCC(C(O)(c3ccccc3)c3ccccc3)CC2)cc1.Cl (stereo not given) | 1.05 ± 0.48
31 | CN1CCN(C(=O)CN2C(=O)c3cccc4cccc(c34)C2=O)CC1 | 1.21 ± 0.19
32 | Cc1cn([C@H]2C=C[C@@H](CO)O2)c(=O)[nH]c1=O [Prestw-1279] | 0.94 ± 0.092
33 | CC1(C)CC(=O)c2sc(NC(=O)c3ccccc3)nc2C1 | 1 ± 0.13
34 | COC(=O)C1=CN(C2CC2)C=C(C(=O)OC)C1c1ccccc1Cl | 0.905 ± 0.039
35 | CC1CC(C)CN(S(=O)(=O)CCCOc2ccc3c(c2)OCO3)C1 (stereo not given) | 1.24 ± 0.09
36 | NC(=O)c1cn(Cc2c(F)cccc2F)nn1 | 0.923 ± 0.08
37 | CCOC(=O)c1sc(NN=Cc2cccc(Cl)c2)nc1C | 1.57 ± 0.23
38 | COc1cc2c(Oc3ccc4[nH]c(C)cc4c3F)ncnc2cc1OCCCN1CCCC1 | 1.22 ± 0.082
39 | CCCc1nn(C)c2c(=O)[nH]c(-c3cc(S(=O)(=O)N4CCN(C)CC4)ccc3OCC)nc12 | 1.25 ± 0.16
40 | CC(C(=O)O)c1ccc(C(=O)c2cccs2)cc1 (stereo not given) | 1.22 ± 0.14
